Inconclusive results are not listed. This is one part of the list. The source made the active and inactive calls. Unless noted, the call rests on the fitted dose curve; in most records, active means well fitted curve in the direction sought with a large enough effect; inconclusive means small, poorly fitted or top-dose-only effect, or another doubt; inactive means no such curve, though single readings can be large; an effect the other way counts as inactive or inconclusive.
Key:
[1] = target: Rap guanine nucleotide exchange factor 3 (Homo sapiens) (UniProt O95398); assay: Confirmatory qHTS for antagonist of cAMP-regulated guanine nucleotide exchange factor 3 (EPAC1) (AID 1645880); further: nearly all actives have a fitted effect of over 55% in size; further: potency means the concentration at half of the fitted maximal effect
In short: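 Nucleotide exchange uses 100 nM EPAC1, 250 nM RAP1B-BODIPY-GDP and 50 uM GDP, with compounds in a concentration-titration series. After 5 min at room temperature, fluorescence (480 nm ex/540 nm em) is read every 5 min for 30 min. Data are normalized to control ATA and DMSO.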

[2] = target: Rap guanine nucleotide exchange factor 3 (Homo sapiens) (UniProt O95398); assay: Confirmatory qHTS for agonist of cAMP-regulated guanine nucleotide exchange factor 3 (EPAC1) (AID 1645881); further: nearly all actives have a fitted effect of over 75% in size; further: potency means the concentration at half of the fitted maximal effect;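 on activation: EPAC1 catalysed release of BODIPY-GDP from Rap1B seen as fluorescence loss; 100% = effect of cAMP agonist control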
[3] = target: Rap guanine nucleotide exchange factor 4 (Homo sapiens) (UniProt Q8WZA2); assay: Confirmatory qHTS for agonist of cAMP-regulated guanine nucleotide exchange factor 4 (EPAC2) (AID 1645884);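 further: nucleotide exchange releases bodipy-GDP from Rap1 and this lowers its fluorescence; nearly all actives have a fitted effect of over 65% in size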; further: potency means the concentration at half of the fitted maximal effect; on activation: on the % scale 0 is the no-effect control and ±100 the full control effect
[4] = target: Rap guanine nucleotide exchange factor 4 (Homo sapiens) (UniProt Q8WZA2); assay: Confirmatory qHTS for antagonist of cAMP-regulated guanine nucleotide exchange factor 4 (EPAC2) (AID 1645885); further: nearly all actives have a fitted effect of over 25% in size; further: potency means the concentration at half of the fitted maximal effect
[5] = target: Rap guanine nucleotide exchange factor 3 (Homo sapiens) (UniProt O95398); assay: Counterscreen qHTS for antagonist of cAMP-regulated guanine nucleotide exchange factor 3 (EPAC1) (AID 1645888);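 further: fluorescence loss as bound BODIPY-GDP is released from Rap1B; % of control where 0% means no effect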
In short: (§1)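 Rap1B-BODIPY-GDP 250 nM + GDP 50 uM; cpds 7-pt, final 9.74 nM–152 uM (activator mode) or from 7.32 nM upwards (inhibitor mode); RT; FI 480/540 nm at 5 and 30 min, then ± cAMP, reread.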

[6] = target: Rap guanine nucleotide exchange factor 3 (Homo sapiens) (UniProt O95398); assay: Counterscreen qHTS for agonist of cAMP-regulated guanine nucleotide exchange factor 3 (EPAC1) (AID 1645889); further: nearly all actives have a fitted effect of over 40% in size; further: potency means the concentration at half of the fitted maximal effect; on activation: % of control where 0% means no effect
In short: as §1

[7] = target: Tumor susceptibility gene 101 protein (Homo sapiens) (UniProt Q99816); assay: qHTS Assay for Iinhibitors of HIV-1 Budding by Blocking the Interaction of PTAP/TSG101: Hit Validation (AID 651600); further: nearly all actives have a fitted effect of over 70% in size; further: potency means the concentration at half of the fitted maximal effect
In short: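 Fluorescence polarization binding assay: Tsg101 binding domain (10 uM) mixed with compounds and FITC-labeled PTAP peptide (50 nM) in HEPES pH 7.5, 0.15 M NaCl, 0.01% Tween 20, EDTA, TCEP; 20 min at r.t.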

[8] = AP1 Signaling Pathway (AID 357; active means well fitted curve in either direction with a large enough effect, not every such curve was filed as active;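 further: ME-180 reporter cells stimulated with EGF at its EC50 level; on the % scale 0 is the no-effect control and ±100 the full control effect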)
In short: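 Titration-series screen for positive or negative modulators of EC50 EGF-induced signaling in ME-180 cells carrying an AP-1-driven beta-lactamase reporter. After 5 hours at 37 degrees Celsius, CCF4 460nm/530nm emission ratio gave %Activity; AC50 values derived.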

[9] = NFAT Signaling Pathway (AID 444; active means well fitted curve in either direction with a large enough effect, not every such curve was filed as active;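 further: carbachol stimulus at about its EC50 of 1 µM final; on the % scale 0 is the no-effect control and ±100 the full control effect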); conditions: Jurkat NFAT-bla M1, carbachol, beta-lactamase ratio, 5 h; at 17.2 µM (top of the series)
In short: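 Read-out: CCF4 FRET ratio (460 nm/530 nm) after 1 h RT dye loading, used for %activity and AC50 from titration series. Cells: Jurkat NFAT-β-lactamase/M1 line, treated with compound plus 1 uM carbachol for 5 h, 37 °C.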

[10] = Stat Signaling Pathway (AID 446; active means well fitted curve in either direction with a large enough effect, not every such curve was filed as active;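 further: ME-180 cervical cancer cells given 40 pM IL-6 alongside compound; SIE-controlled beta-lactamase reporter measured as 460/530 nm FRET emission ratio; on the % scale 0 is the no-effect control and ±100 the full control effect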)
In short: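 Screening format detects activators and inhibitors alike: ME-180 SIE-bla cells stimulated at 40 pM IL-6 for 5 hrs with compound, then dual-emission beta-lactamase read at 405 nm excitation.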

[11] = target: Glucocorticoid receptor (Homo sapiens) (UniProt P04150); assay: GR-GFP Redistribution (AID 450;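 active means compounds whose dose series gives a full or clear partial fitted curve of increased nuclear translocation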; further: potency means the concentration at half of the fitted maximal effect); conditions: U2OS GR-GFP nuclear translocation, laser cytometry, 2 h
[12] = target: DNA polymerase kappa (Homo sapiens) (UniProt Q9UBT6); assay: qHTS for Inhibitors of Polymerase Kappa: Confirmatory Assay for Cherry-picked Compounds (AID 720501); conditions: purified Pol-kappa, fluorescent strand-displacement substrate; further: potency means the concentration at half of the fitted maximal effect
In short: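 Strand-displacement fluorescence read-out: TAMRA reporter released from a BHQ-2-quenched template, measured at 525/598 nm over a 10 min kinetic window. Substrate was 50 nM final; enzyme was 10 nM Pol-kappa, preincubated 15 min at room temperature with compound.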

[13] = target: DNA polymerase eta (Homo sapiens) (UniProt Q9Y253); assay: qHTS for Inhibitors of Polymerase Eta: Confirmatory Assay for Cherry-picked Compounds (AID 720502); conditions: Pol eta primer extension, TAMRA/BHQ fluorescence, 10 min; further: potency means the concentration at half of the fitted maximal effect
In short: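 Strand-displacement fluorescence (525 nm excitation, 598 nm emission) was read kinetically at 0 and 10 min after adding 50 nM final TAMRA-reporter/BHQ-2-template substrate. Beforehand, 10 nM Pol eta had been exposed to compound for 15 min at room temperature.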

Sequence of Rap guanine nucleotide exchange factor 3 (Homo sapiens) (O95398 whole entry, looked up): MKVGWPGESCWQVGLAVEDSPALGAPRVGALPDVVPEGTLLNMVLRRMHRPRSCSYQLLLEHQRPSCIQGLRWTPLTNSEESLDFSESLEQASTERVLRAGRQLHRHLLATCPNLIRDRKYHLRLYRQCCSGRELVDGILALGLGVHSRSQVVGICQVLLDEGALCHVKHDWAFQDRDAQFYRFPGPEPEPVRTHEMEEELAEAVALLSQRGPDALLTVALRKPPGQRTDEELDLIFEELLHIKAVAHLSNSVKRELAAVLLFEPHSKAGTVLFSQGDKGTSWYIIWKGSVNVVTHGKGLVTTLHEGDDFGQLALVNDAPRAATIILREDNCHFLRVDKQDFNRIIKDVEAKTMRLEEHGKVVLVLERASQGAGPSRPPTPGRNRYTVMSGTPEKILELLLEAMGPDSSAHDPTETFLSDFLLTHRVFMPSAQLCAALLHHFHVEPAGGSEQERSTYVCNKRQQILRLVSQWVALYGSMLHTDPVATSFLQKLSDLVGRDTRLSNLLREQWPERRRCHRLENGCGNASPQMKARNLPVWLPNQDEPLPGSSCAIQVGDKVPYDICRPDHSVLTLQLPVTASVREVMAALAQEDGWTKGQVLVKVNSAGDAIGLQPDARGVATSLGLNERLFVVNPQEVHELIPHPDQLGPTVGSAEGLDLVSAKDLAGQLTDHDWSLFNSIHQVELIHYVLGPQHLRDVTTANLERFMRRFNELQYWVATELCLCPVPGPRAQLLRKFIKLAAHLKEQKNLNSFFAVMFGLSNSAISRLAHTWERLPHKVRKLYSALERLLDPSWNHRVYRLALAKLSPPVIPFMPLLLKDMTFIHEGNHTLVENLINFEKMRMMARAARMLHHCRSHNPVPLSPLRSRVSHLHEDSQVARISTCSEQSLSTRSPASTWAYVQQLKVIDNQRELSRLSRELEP
Sequence of Tumor susceptibility gene 101 protein (Homo sapiens) (Q99816 whole entry, looked up, the tested form may be a part): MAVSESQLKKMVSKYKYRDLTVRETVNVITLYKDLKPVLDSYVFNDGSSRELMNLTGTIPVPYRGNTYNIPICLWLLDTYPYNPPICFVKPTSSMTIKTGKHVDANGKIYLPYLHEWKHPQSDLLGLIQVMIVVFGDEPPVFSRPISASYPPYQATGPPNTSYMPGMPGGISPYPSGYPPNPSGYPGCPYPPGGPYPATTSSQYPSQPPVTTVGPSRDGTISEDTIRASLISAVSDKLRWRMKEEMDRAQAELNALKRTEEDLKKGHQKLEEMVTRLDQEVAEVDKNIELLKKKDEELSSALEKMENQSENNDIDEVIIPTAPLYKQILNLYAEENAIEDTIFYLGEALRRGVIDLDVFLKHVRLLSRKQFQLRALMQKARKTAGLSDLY
Sequence of Rap guanine nucleotide exchange factor 4 (Homo sapiens) (Q8WZA2 whole entry, looked up): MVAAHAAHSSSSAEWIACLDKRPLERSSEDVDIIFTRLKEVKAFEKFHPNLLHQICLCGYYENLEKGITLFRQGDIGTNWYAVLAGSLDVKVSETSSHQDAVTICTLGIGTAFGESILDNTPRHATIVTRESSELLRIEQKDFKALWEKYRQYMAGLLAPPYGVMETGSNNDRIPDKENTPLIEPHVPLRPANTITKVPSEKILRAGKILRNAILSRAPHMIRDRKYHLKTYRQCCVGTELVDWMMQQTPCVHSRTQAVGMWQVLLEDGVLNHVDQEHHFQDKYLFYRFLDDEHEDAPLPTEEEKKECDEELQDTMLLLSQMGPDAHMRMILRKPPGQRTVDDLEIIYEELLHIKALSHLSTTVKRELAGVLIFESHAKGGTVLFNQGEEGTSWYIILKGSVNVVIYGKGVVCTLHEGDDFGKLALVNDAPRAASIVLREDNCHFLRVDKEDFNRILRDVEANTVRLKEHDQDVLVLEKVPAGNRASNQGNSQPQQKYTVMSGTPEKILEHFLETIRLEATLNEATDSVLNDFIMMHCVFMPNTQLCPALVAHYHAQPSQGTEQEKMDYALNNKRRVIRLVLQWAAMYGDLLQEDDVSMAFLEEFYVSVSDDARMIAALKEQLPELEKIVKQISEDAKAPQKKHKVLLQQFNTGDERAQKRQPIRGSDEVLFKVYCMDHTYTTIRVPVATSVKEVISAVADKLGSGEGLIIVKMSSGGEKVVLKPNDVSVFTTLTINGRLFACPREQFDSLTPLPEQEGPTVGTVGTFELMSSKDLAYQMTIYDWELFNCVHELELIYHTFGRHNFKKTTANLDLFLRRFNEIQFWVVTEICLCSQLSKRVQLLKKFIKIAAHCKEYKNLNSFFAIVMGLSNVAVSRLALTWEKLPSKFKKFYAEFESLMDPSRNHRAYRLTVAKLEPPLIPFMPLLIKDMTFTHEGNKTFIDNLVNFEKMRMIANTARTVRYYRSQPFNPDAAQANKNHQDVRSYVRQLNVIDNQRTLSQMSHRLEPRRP
Sequence of Glucocorticoid receptor (Homo sapiens) (P04150 whole entry, looked up): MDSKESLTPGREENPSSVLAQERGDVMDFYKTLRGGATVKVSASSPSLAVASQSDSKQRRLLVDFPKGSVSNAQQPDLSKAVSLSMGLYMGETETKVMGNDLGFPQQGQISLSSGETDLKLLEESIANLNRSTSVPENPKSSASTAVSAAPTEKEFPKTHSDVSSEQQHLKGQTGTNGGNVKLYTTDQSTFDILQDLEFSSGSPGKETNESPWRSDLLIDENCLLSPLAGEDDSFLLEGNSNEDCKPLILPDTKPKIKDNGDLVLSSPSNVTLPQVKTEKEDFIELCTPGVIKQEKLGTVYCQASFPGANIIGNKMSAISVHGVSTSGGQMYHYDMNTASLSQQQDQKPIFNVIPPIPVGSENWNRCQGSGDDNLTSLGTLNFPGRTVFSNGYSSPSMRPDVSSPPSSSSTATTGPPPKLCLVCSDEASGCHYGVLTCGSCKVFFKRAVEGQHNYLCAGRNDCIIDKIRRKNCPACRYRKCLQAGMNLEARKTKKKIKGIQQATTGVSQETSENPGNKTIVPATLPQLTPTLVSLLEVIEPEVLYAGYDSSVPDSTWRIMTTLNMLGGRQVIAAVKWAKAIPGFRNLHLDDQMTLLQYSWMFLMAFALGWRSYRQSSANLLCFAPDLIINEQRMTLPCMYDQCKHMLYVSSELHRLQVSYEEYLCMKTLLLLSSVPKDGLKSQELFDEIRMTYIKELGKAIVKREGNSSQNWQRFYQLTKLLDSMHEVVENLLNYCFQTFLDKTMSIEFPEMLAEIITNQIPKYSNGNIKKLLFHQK
Sequence of DNA polymerase kappa (Homo sapiens) (Q9UBT6 whole entry, looked up): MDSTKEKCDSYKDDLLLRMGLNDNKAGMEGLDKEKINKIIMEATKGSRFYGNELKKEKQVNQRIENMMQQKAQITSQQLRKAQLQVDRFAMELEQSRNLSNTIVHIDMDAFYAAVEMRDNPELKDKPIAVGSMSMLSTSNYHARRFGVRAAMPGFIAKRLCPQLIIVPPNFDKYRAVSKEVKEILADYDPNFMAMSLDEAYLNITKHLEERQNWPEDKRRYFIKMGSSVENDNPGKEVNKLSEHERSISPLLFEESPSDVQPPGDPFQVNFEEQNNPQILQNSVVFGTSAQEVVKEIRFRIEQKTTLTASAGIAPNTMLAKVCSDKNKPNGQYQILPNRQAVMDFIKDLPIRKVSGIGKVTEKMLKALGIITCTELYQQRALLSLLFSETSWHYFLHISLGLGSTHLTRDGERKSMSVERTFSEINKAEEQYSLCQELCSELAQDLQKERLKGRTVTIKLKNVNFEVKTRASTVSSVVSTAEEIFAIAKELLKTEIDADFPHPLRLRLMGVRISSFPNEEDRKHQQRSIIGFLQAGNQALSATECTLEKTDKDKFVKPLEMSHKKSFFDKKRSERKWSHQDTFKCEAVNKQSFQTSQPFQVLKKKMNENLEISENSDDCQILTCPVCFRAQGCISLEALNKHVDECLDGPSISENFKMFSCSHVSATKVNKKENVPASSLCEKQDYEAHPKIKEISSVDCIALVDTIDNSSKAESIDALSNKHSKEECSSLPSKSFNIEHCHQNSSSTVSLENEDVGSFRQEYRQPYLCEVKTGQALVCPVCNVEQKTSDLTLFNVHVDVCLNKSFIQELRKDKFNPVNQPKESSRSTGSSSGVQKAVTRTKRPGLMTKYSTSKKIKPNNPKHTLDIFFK
Sequence of DNA polymerase eta (Homo sapiens) (Q9Y253 whole entry, looked up): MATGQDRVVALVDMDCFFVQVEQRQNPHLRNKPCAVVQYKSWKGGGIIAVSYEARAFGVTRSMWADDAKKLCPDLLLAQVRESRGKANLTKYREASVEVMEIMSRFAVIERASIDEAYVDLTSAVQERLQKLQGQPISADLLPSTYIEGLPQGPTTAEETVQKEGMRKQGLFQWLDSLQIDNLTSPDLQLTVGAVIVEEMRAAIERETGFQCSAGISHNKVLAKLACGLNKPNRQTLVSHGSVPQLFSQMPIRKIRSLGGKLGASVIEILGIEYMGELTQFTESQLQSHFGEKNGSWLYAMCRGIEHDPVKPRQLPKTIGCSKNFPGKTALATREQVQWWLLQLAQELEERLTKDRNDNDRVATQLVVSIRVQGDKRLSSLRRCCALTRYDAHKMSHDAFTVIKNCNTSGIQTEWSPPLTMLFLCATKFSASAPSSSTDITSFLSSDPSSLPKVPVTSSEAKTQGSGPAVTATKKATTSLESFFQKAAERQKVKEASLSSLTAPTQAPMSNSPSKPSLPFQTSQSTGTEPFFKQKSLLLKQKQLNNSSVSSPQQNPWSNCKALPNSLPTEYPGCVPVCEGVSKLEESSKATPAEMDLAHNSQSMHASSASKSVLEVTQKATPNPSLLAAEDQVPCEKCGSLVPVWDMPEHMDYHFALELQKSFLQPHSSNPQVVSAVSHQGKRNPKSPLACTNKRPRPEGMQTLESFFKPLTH

CCN(CC)c1ccc(N=Cc2c(O)n(CCC3=CCCCC3)c(=O)[nH]c2=O)cc1
active: Potency [1] 75.7 µM
inactive: Potency [2] | Potency [3] | Potency [4] | outcome [5] | Potency [6]

O=c1nc(/C=C/c2ccc(Cl)cc2Cl)cc(C(F)(F)F)[nH]1
inactive: Potency [2] | activation [3] -2.31% [at 17.1 µM, percent relative to cAMP agonist control] | activity change, negative = inhibition [4] -10% [at 12.7 µM] | activation [6] 4.81% [at 30.8 µM]
active: Potency [1] 44.7 µM

Cn1cccc1/C=C1/C(=O)NC(=S)N(Cc2ccc(F)cc2)C1=O
active: Potency [1] 31.6 µM
inactive: Potency [2] | activation [3] 0.836% [at 17.1 µM, percent relative to cAMP agonist control] | activity change, negative = inhibition [4] -22.8% [at 12.7 µM] | activity change, negative = inhibition [5] -2.5% [at 30.8 µM] | activation [6] 10.8% [at 30.8 µM]

O=[N+]([O-])c1ccc(CN2CC=C(c3ccccc3)CC2)cc1
inactive: Potency [1] | Potency [2] | activation [3] 0% [at 17.1 µM, percent relative to cAMP agonist control] | activity change, negative = inhibition [4] 0.463% [at 12.7 µM] | activation [6] 8.24% [at 30.8 µM]

CCN1/C(=C/C=C/C2=[N+](CC)c3ccccc3C2(C)C)C(C)(C)c2ccccc21
active: Potency [2] 56.2 µM | Potency [3] 100 µM | Potency [6] 10 µM
inactive: Potency [1] | Potency [4] | outcome [5]

Cc1cc(/C=C2/C(=O)NC(=O)N(Cc3ccco3)C2=O)c(C)n1-c1ccccc1O
active: Potency [1] 44.7 µM | Potency [4] 0.19 µM
inactive: Potency [2] | activation [3] 11.8% [at 17.1 µM, percent relative to cAMP agonist control] | activation [6] 17.9% [at 30.8 µM]

O=C(c1cc(Cl)cc(Cl)c1)N1Cc2ccccc2-n2nncc2C1
inactive: Potency [1] | Potency [2] | activation [3] -5.36% [at 17.1 µM, percent relative to cAMP agonist control] | activity change, negative = inhibition [4] -20.5% [at 12.7 µM] | activity change, negative = inhibition [5] 29.2% [at 30.8 µM] | activation [6] 5.77% [at 30.8 µM]

Cc1ccc(CN2CCCN(Cc3ccccc3C)S2(=O)=O)cc1
inactive: Potency [1] | Potency [2] | Potency [3] | Potency [4] | Potency [6]

CCOC(=O)C1CCCN(c2ccc([N+](=O)[O-])c3nonc23)C1 (stereo not given)
inactive: Potency [1] | Potency [4]
active: Potency [2] 112 µM | Potency [3] 100 µM | Potency [6] 39.8 µM

Cc1cccc(N2C(=O)NC(=O)/C(=C\c3cccn3-c3ccc(Cl)cc3)C2=O)c1
inactive: Potency [2] | Potency [3] | Potency [4] | outcome [5] | Potency [6]
active: Potency [1] 47.8 µM

COc1ccc(N=Cc2c(O)n(Cc3ccccc3)c(=S)[nH]c2=O)c(OC)c1
inactive: Potency [1] | Potency [4] | outcome [5] | Potency [6]
active: Potency [2] 79.4 µM | Potency [3] 100 µM

O=[N+]([O-])c1ccc(NCc2ccccc2)c2nonc12
inactive: Potency [1] | Potency [4]
active: Potency [7] 1.03 µM | Potency [2] 8.91 µM | Potency [3] 100 µM | Potency [6] 22.4 µM

O=Cc1c(C(=O)O)n(Cc2ccc(Cl)cc2)c2ccccc12
inactive: Potency [1] | Potency [2] | Potency [3] | outcome [5]
active: Potency [4] 42.6 µM | Potency [6] 15.8 µM

O=C(O)CC1OCC=C2CN3CCC45C6=CC(=O)C(=O)C([N+](=O)[O-])=C6NC4C1C2CC35 (stereo not given)
inactive: Potency [1] | Potency [2] | Potency [3] | Potency [4] | Potency [6]

Cc1cc(OC(C)C(=O)N[C@H](C(=O)O)c2ccccc2)c2c3c(c(=O)oc2c1)CCC3 (stereo not given in full)
inactive: Potency [1] | Potency [2] | Potency [3] | Potency [6]
active: Potency [4] 42.6 µM

O=C1NC(=O)N(Cc2ccco2)C(=O)/C1=C/C=C/c1ccco1
inactive: Potency [1] | Potency [2] | activation [3] 0.0468% [at 17.1 µM, percent relative to cAMP agonist control] | activity change, negative = inhibition [4] 0.223% [at 12.7 µM] | activation [6] -8.64% [at 30.8 µM]

Oc1c(Cl)cccc1Cc1cc(Cl)cc(Cl)c1O
active: Potency [1] 19 µM
inactive: Potency [2] | Potency [3] | Potency [4] | outcome [5] | Potency [6]

Cc1ccc(C)c(Cn2c(C(=O)O)c(C=O)c3ccccc32)c1
inactive: Potency [1] | Potency [2] | activation [3] 10% [at 17.1 µM, percent relative to cAMP agonist control] | activity change, negative = inhibition [4] 3.6% [at 12.7 µM] | activity change, negative = inhibition [5] -5.1% [at 30.8 µM] | activation [6] 9.64% [at 30.8 µM]

CCCCn1c(O)c(C=NCCN2CCCCC2)c(=O)[nH]c1=O
active: Potency [4] 75.7 µM
inactive: outcome [8] | activity change, negative = inhibition [9] -9.1% | outcome [10] | Potency [11] > 20.6 µM | Potency [1] | Potency [2] | Potency [3] | outcome [5] | Potency [6]

CCn1c(O)c(C=Nc2ccc(N3CCOCC3)cc2)c(=O)n(CC)c1=S
inactive: Potency [1] | Potency [2] | Potency [4] | outcome [5]
active: Potency [7] 9.19 µM | Potency [3] 112 µM

OC1/C(=C/c2ccc(C(F)(F)F)cc2)N2CCC1CC2 (stereo not given)
inactive: Potency [1] | Potency [2] | Potency [3] | Potency [4] | Potency [6]

CCN(CC)C(=O)Cn1cc(C=C2C(=O)N(C)C(=O)N(C)C2=O)c2ccccc21
active: Potency [1] 79.4 µM
inactive: Potency [7] | Potency [2] | activation [3] 4.19% [at 17.1 µM, percent relative to cAMP agonist control] | activity change, negative = inhibition [4] 3.22% [at 12.7 µM] | activity change, negative = inhibition [5] -5.5% [at 30.8 µM]

O=C1NC(=O)N(Cc2ccco2)C(=O)/C1=C\c1ccc(-c2ccc(F)cc2)o1
inactive: Potency [2] | activation [3] -0.903% [at 17.1 µM, percent relative to cAMP agonist control] | activity change, negative = inhibition [4] -6.14% [at 12.7 µM] | activity change, negative = inhibition [5] -21.9% [at 30.8 µM] | activation [6] 11.1% [at 30.8 µM]
active: Potency [12] 42.3 µM | Potency [13] 47.8 µM | Potency [1] 22.4 µM
